# Assay results reported in PubChem BioAssay AID651871 (Sanford-Burnham Center for Chemical Genomics, 2012).
# Test system: HL-1
# Test: cardiomyocyte survival under oxidative or metabolic stress – cell-based, panel, H9c2 and HL-1, ATP luminescence, set 2, SAR follow-up (AID 651871);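 also: cells exposed to stressor for 2 h before ATP readout; reference of the scale not given here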
# Details: H9c2/HL-1 cardiomyocytes, 2-deoxyglucose stress, with 2-deoxyglucose
# [1] = run 9, at 79 µM (top of the series)
Compound,activity (protection/inhibition) [1] [%],"activity (protection/inhibition) (run 9, at 19.8 µM (top of the series)) [%]","activity (protection/inhibition) (run 9, at 39.5 µM (top of the series)) [%]"
CCOC(=O)c1cccc(NC(=O)CNC(=O)c2cc(-c3cc(OC)c(OC)c(OC)c3)nc3ccccc23)c1,91.8,–,–
COc1ccc2nc(-c3cc(OC)c(OC)c(OC)c3)cc(C(=O)NCC(=O)Nc3ccc(C(C)=O)cc3)c2c1,90,–,–
COc1ccc2c(c1OC)C(=O)N1c3ccccc3C(=O)N(Cc3cccc(Cl)c3Cl)C21 (stereo not given),-7.08,50.7,55.4
